Source: PubChem BioAssay
A3A deaminase: human APOBEC3A DNA deaminase inhibition; 330,000 compounds, 0.41% hits; AID 493011; recombinant A3A, FAM/TAMRA ssDNA deamination fluorescence; inhibition, % at 20 µM;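 active = at least 40% inhibition at 20 µM here, with at most 30% in a related deaminase screen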
Target sequence (P31941 whole entry, looked up): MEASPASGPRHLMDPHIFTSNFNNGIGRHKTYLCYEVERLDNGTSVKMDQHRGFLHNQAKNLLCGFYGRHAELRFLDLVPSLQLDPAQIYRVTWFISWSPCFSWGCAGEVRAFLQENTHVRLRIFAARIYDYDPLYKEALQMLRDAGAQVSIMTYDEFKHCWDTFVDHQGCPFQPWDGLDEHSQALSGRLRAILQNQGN
APOBEC3G inh: blocks human APOBEC3G single-stranded DNA deamination; 330,000 compounds, 0.28% hits; inhibition, % at 20 µM; recombinant A3G, ssDNA deamination FAM/TAMRA fluorescence; AID 493012; Q9HC16;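 active = inhibition of at least 40% at 20 µM, with no more than 30% in the related APOBEC3A deaminase screen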
Target sequence (Q9HC16 whole entry, looked up): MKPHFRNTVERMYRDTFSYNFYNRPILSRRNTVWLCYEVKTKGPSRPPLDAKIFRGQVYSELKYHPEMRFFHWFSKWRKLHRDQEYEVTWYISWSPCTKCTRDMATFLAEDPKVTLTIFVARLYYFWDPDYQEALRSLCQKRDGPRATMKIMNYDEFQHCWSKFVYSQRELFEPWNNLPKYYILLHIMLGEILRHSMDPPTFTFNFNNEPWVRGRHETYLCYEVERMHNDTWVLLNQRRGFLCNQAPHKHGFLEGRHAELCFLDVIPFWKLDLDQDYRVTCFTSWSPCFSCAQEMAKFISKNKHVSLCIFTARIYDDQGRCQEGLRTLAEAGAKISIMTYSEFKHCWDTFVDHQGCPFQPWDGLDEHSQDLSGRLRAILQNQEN
GRK2 aptamer HTS: inhibitors of human GRK2 displacing RNA aptamer. P25098. bead flow cytometry, FAM-aptamer displacement from GRK2. inhibition of aptamer binding, % at 10 µM. 330,000 compounds, 0.59% hits. AID 488847;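 active = inhibition of aptamer binding above 40%, roughly 3 SD of noise, on plates passing a quality check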;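 note: median bead fluorescence of bound FAM aptamer so fluorescent compounds give negative values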
VLA-4 inh: inhibition in a human VLA-4 binding assay | P13612 | VLA-4 expressing cells, ligand binding flow cytometry | inhibition, % (about 7 µM as worked out from the volumes in the protocol) | 330,000 compounds, 0.2% hits; in the data active = inhibition above about 50%
A3A conf: confirmation of human APOBEC3A DNA deaminase inhibitors; 1,400 compounds, 63% hits; recombinant A3A, ssDNA deaminase UDG fluorescence assay; shares compounds with A3A deaminase; inhibition, % at 20 µM; AID 493151;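 active = inhibition reaching a set limit, 80% of the first screen's cutoff, at 20 µM in any replicate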
UDG ctr A3A: inhibits UDG, flagging false APOBEC3A inhibitors; 1,000 tested, under 10 active; UDG counterscreen, FAM/TAMRA uracil oligo fluorescence; inhibition, % at 20 µM; shares compounds with A3A deaminase; AID 504714; call rule not given here
A number is an active result. Most compounds without a hit are left out; they make up all but 1.4% or so of the library.

Results for CCn1c(=O)c(C(=O)CN2CCN(S(=O)(=O)c3ccc(C)cc3C)CC2)c(N)n(Cc2ccccc2)c1=O ?
A3A deaminase: 44; APOBEC3G inh: inactive; GRK2 aptamer HTS: inactive; VLA-4 inh: inactive; A3A conf: inactive

How did Cn1c(=O)c(C(=O)COC(=O)c2cc(-c3ccco3)nc3ccccc23)c(N)n(CC2CC2)c1=O do in these assays?
A3A deaminase: 47; APOBEC3G inh: inactive; GRK2 aptamer HTS: inactive; VLA-4 inh: inactive; A3A conf: 32

What do the screens show for `COC(=O)c1cc(N2C(=O)C3C4C=CC(CC4)C3C2=O)ccc1Cl` (stereo not drawn)?
A3A deaminase: inactive; APOBEC3G inh: inactive; GRK2 aptamer HTS: inactive; VLA-4 inh: inactive

Results for COc1ccc(OC)c(CNC(=O)CCCc2cn(C)c3ccccc23)c1 ?
A3A deaminase: inactive; APOBEC3G inh: inactive; GRK2 aptamer HTS: inactive; VLA-4 inh: inactive

Results for COc1cc(OC)c2ccc(=O)oc2c1C(CC(=O)N1CCCC1)c1ccc2c(c1)OCO2 (stereo not drawn) ?
A3A deaminase: 47; APOBEC3G inh: inactive; GRK2 aptamer HTS: inactive; VLA-4 inh: inactive; A3A conf: inactive

What do the screens show for `Cc1ccc(C(c2c(O)nc3n(c2=O)CCS3)c2c(O)nc3n(c2=O)CCS3)cc1`?
A3A deaminase: 53; APOBEC3G inh: inactive; GRK2 aptamer HTS: inactive; VLA-4 inh: inactive; A3A conf: inactive; UDG ctr A3A: inactive

How did Cc1ccccc1OCCNc1cc(N2CC(C)NC(C)C2)ccc1[N+](=O)[O-] (stereo not drawn) do in these assays?
A3A deaminase: inactive; APOBEC3G inh: inactive; GRK2 aptamer HTS: inactive; VLA-4 inh: inactive

Results for COc1cc(/C=N\NC(=O)c2ccc(Cl)cc2)ccc1Oc1ccc([N+](=O)[O-])cn1 ?
A3A deaminase: 48; APOBEC3G inh: inactive; GRK2 aptamer HTS: inactive; VLA-4 inh: inactive; A3A conf: 63; UDG ctr A3A: inactive

What do the screens show for `Cn1c(CC(=O)Nc2ccccc2F)nnc1SCC(=O)N1CCOCC1`?
A3A deaminase: 40; APOBEC3G inh: inactive; GRK2 aptamer HTS: inactive; A3A conf: inactive

What do the screens show for `O=Nc1c(O)[nH]c2ccc(F)cc12`?
A3A deaminase: inactive; APOBEC3G inh: inactive; GRK2 aptamer HTS: inactive; VLA-4 inh: inactive

What do the screens show for `CCN(C(=O)COc1nc(C)cc(C)c1C#N)c1ccccc1`?
A3A deaminase: 59; APOBEC3G inh: inactive; GRK2 aptamer HTS: inactive; VLA-4 inh: inactive; A3A conf: inactive

How did Fc1ccc2nc(Nc3nc4c(F)cc(F)cc4s3)sc2c1 do in these assays?
GRK2 aptamer HTS: inactive; VLA-4 inh: inactive

Results for O=C(NNC(=O)c1cccc(-n2cccc2)c1)c1ccc(F)cc1 ?
A3A deaminase: 42; APOBEC3G inh: inactive; GRK2 aptamer HTS: inactive; VLA-4 inh: inactive; A3A conf: 28; UDG ctr A3A: inactive

Results for O=C1OC(c2ccc(Cl)cc2)=C/C1=C/c1cccnc1 ?
A3A deaminase: 62; APOBEC3G inh: inactive; GRK2 aptamer HTS: inactive; VLA-4 inh: inactive; A3A conf: 37; UDG ctr A3A: inactive

What do the screens show for `CCOc1ccc(N(CC(=O)Nc2ccc(CC)cc2)S(=O)(=O)c2c(C)[nH]c(=O)[nH]c2=O)cc1`?
A3A deaminase: inactive; APOBEC3G inh: inactive; GRK2 aptamer HTS: inactive; VLA-4 inh: inactive

What do the screens show for `N#C/C(=C\c1ccc(-c2ccc([N+](=O)[O-])cc2Br)o1)C(=O)N1CCN(c2ccccc2)CC1`?
A3A deaminase: 48; APOBEC3G inh: inactive; GRK2 aptamer HTS: inactive; VLA-4 inh: inactive; A3A conf: inactive

What do the screens show for `COc1ccccc1OCC(=O)N/N=C/C=C/c1ccc([N+](=O)[O-])o1`?
A3A deaminase: 45; APOBEC3G inh: inactive; GRK2 aptamer HTS: inactive; VLA-4 inh: inactive; A3A conf: 19; UDG ctr A3A: inactive

How did Cc1ccc2nc(NC(=O)C3CCN(S(=O)(=O)c4cc([N+](=O)[O-])ccc4Cl)CC3)sc2c1 do in these assays?
A3A deaminase: 42; APOBEC3G inh: inactive; GRK2 aptamer HTS: inactive; VLA-4 inh: inactive; A3A conf: inactive

How did CC1=CC(C)(C)[N+](C)(C)c2ccccc21 do in these assays?
A3A deaminase: 77; APOBEC3G inh: inactive; GRK2 aptamer HTS: inactive; VLA-4 inh: inactive; A3A conf: 72; UDG ctr A3A: inactive

Results for O=c1[nH]c2cc3c(cc2cc1C(c1nnnn1C1CCCC1)N1CCSCC1)OCCO3 (stereo not drawn) ?
A3A deaminase: inactive; APOBEC3G inh: inactive; GRK2 aptamer HTS: inactive; VLA-4 inh: inactive

Results for CC1(C)Oc2ccc3ccc(=O)oc3c2-c2cn[nH]c21 ?
A3A deaminase: 59; APOBEC3G inh: inactive; GRK2 aptamer HTS: inactive; VLA-4 inh: inactive; A3A conf: 65; UDG ctr A3A: inactive

Results for CC(NC(=O)COC(=O)C1CC1C)c1ccccc1 (stereo not drawn) ?
A3A deaminase: inactive; APOBEC3G inh: inactive; GRK2 aptamer HTS: inactive; VLA-4 inh: inactive

Results for O=C(Nc1nnc(SCc2ccccc2)s1)c1cccc([N+](=O)[O-])c1 ?
A3A deaminase: inactive; APOBEC3G inh: inactive; GRK2 aptamer HTS: inactive; VLA-4 inh: inactive

How did CCOC(=O)c1ccc2c(c1)n(CCO)c(C)[n+]2CC do in these assays?
A3A deaminase: 43; APOBEC3G inh: inactive; GRK2 aptamer HTS: inactive; VLA-4 inh: inactive; A3A conf: 82; UDG ctr A3A: inactive

Results for CCN(CC)CCNC(=S)Nc1ccc2nc(N3CCN(C)CC3)cc(C)c2c1 ?
A3A deaminase: inactive; APOBEC3G inh: inactive; GRK2 aptamer HTS: inactive; VLA-4 inh: inactive

What do the screens show for `CC1(C#CC[N+]2(C)CCCCC2)CCC2C(O1)c1ccccc1OC2(C)C` (stereo not drawn)?
A3A deaminase: 74.7; APOBEC3G inh: inactive; GRK2 aptamer HTS: inactive; VLA-4 inh: inactive; A3A conf: 60.8; UDG ctr A3A: inactive

How did Cc1c(C(=O)OCC[N+]2(C)CCCCC2)oc2ccccc12 do in these assays?
A3A deaminase: 77; APOBEC3G inh: inactive; GRK2 aptamer HTS: inactive; VLA-4 inh: inactive; A3A conf: 77; UDG ctr A3A: inactive

How did C[N+]1(CC(=O)OCCCc2ccccc2)CCCC1 do in these assays?
A3A deaminase: 55; APOBEC3G inh: inactive; GRK2 aptamer HTS: inactive; VLA-4 inh: inactive; A3A conf: 81; UDG ctr A3A: inactive

What do the screens show for `O=C1COc2ccc(-c3n[nH]c(=O)c4ccccc34)cc2N1`?
A3A deaminase: inactive; APOBEC3G inh: inactive; GRK2 aptamer HTS: inactive; VLA-4 inh: inactive

What do the screens show for `COc1ccc(/C=N/NC(=O)c2ccn[nH]2)cc1Cn1cc([N+](=O)[O-])cn1`?
A3A deaminase: inactive; APOBEC3G inh: inactive; GRK2 aptamer HTS: inactive; VLA-4 inh: inactive

What do the screens show for `Cn1c(SCC(=O)Nc2nccs2)nnc1-c1ccncc1`?
A3A deaminase: inactive; APOBEC3G inh: inactive; GRK2 aptamer HTS: inactive; VLA-4 inh: inactive

What do the screens show for `CCn1c(SCC(=O)N2CCN(c3ccc(Cl)cc3)CC2)nc2ccccc2c1=O`?
A3A deaminase: 44; APOBEC3G inh: inactive; GRK2 aptamer HTS: inactive; VLA-4 inh: inactive; A3A conf: 66; UDG ctr A3A: inactive
